In the library only some 4% were active in any assay of this set; here they are far more common.
HIF-2a inh = blocks HIF-2a reporter activity | 786-0 RCC cells HIF-2a reporter, luciferase luminescence, overnight | inhibition, % at 18.8 µM | actives 0.72% (n = 360,000);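 active = inhibition of the luminescence signal of 40% or more relative to plate controls, in a single-dose primary screen at 18.75 µM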
Peg3 prom inh = inhibitors of Peg3 promoter. HeLa PEG-Prom luciferase reporter, luminescence, overnight. inhibition, % at 20 µM. actives 1.7% (n = 360,000);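 active = inhibition of at least 50% at 20 µM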
TROY NFkB inh = TROY signaling inhibition. Q293 LMP1-TROYcd NF-kB luciferase reporter, 4 h. AID 1347056. inhibition, % at 10 µM. actives 0.98% (n = 360,000);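 active = compounds whose plate-normalised and pattern-corrected inhibition of the luciferase reporter signal at the single screening dose is 50% or more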
TWEAK Fn14 block = blocks TWEAK-Fn14 interaction in a reporter cell assay; TWEAK-stimulated Fn14 reporter cells, luciferase luminescence, 8 h; inhibition, % at 10 µM; actives 2% (n = 360,000); AID 1159606; in the data active = inhibition above about 50%
EBV LMP1 NFkB = inhibitors of Epstein-Barr LMP1-induced NF-kappaB reporter | inhibition, % at 12.5 µM | actives 0.69% (n = 350,000) | AID 504558 | LMP1-induced NF-kappaB luciferase reporter cells, luminescence; in the data active = inhibition above about 41%
MITF TRPM1 inh = inhibitors of MITF-driven TRPM1 promoter in melanoma cells; SK-MEL-5 TRPM1 promoter luciferase, 24 h; inhibition, % at 12.5 µM; actives 0.83% (n = 330,000); AID 488899;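 active = mean inhibition across replicates of 60% or more, whatever share of single replicates reaches that level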
Each line names hits and unclear results; the compound was inactive in the other large screens.

Cc1ccc(S(=O)(=O)c2c(N)n(CCC(C)C)c3nc4ccccc4nc23)cc1	TROY NFkB inh 73
O=C(Cc1ccc2c(c1)OCO2)NN=Cc1ccc([N+](=O)[O-])o1	MITF TRPM1 inh 73.0
Cn1c(=O)c2c(SCC(N)=O)nc(CC(C)(C)C)nc2n(C)c1=O	none
O=C(COC(=O)CCc1c[nH]c2ccccc12)NCc1ccc(Cl)cc1	EBV LMP1 NFkB 46
CCCN(CCC)CCNC(=O)c1cc2c(-c3ccccc3F)nn(C)c2s1	none
CCN1/C(=C/c2ccc3cc(C)ccc3[n+]2CC)Sc2cc(C)ccc21	HIF-2a inh 63.3, Peg3 prom inh 97.3, MITF TRPM1 inh 85.1
Cc1ccc(C)c(N2CCN(S(=O)(=O)c3ccc4c(c3)CCN4C(=O)CCC(=O)O)CC2)c1	EBV LMP1 NFkB 85.5
Cc1cc(C)cc(C(=O)NCC(=O)NNC(=O)CSc2ccccc2F)c1	none (no result: MITF TRPM1 inh)
COc1cc(OC)cc(C(=O)Nn2c(C)nc3ccccc3c2=O)c1	none
COc1ccc(C(=O)NCCC2=CCCCC2)cc1	TWEAK Fn14 block 75.4
Cc1cc(NC(=O)CSc2cn(CCNC(=O)c3ccc(Cl)cc3)c3ccccc23)no1	TROY NFkB inh 70.7, TWEAK Fn14 block 66.9
COCCNC(=O)C(=O)NCC1OCCN1C(=O)c1ccc(Cl)cc1 (stereo not given)	EBV LMP1 NFkB 80
c1ccc(Nc2ccccc2Nc2ccccn2)nc1	none
CCOc1ccc(C(CN2CCOCC2)C(C)=O)cc1OC (stereo not given)	Peg3 prom inh 58 (no result: EBV LMP1 NFkB, MITF TRPM1 inh)
O=C(NCCCN1CCOCC1)c1ccccc1N1C(=O)[C@@H]2Cc3c([nH]c4ccccc34)C(c3cccc(Cl)c3)N2C1=O (stereo not given in full)	none
NNc1nc2ccccc2c(=O)n1Cc1ccccc1	TWEAK Fn14 block 73.9
Cc1ccc2nc(-c3ccc(NC(=O)CSc4nccc(=O)[nH]4)cc3)sc2c1	TROY NFkB inh 51
C=C(C)C(=O)Oc1ccc(N=Nc2ccc(C)cc2)ccc1=O	TWEAK Fn14 block 59 (no result: EBV LMP1 NFkB, MITF TRPM1 inh)
CNc1ncnc2c1ncn2[C@@H]1O[C@H](CO)[C@@H](O)[C@H]1O	EBV LMP1 NFkB 55.1
COc1ccc(C(=O)C=Cc2ccc3c(c2)OCO3)cc1OC	none (no result: MITF TRPM1 inh)
O=S(=O)(Cc1ccccc1)N1CCN(Cc2ccc(F)cc2Cl)CC1	none
Cc1cc(N2CCN(C(C(=O)NC3CCCC3)c3ccc(-c4ccccc4)cc3)CC2)c2ccccc2n1 (stereo not given)	none (no result: Peg3 prom inh, TROY NFkB inh, TWEAK Fn14 block, EBV LMP1 NFkB, MITF TRPM1 inh)
COc1cccc(/C=c2\s/c(=C\C(=O)C(C)(C)C)[nH]c2=O)c1	TWEAK Fn14 block 56
COc1ccc(N(CC(=O)NC2CC3CCC2C3)S(=O)(=O)c2ccccc2)cc1Cl (stereo not given)	TWEAK Fn14 block 91
COc1ccccc1N(CC(=O)Nc1ccc(Br)cc1F)S(=O)(=O)c1cccs1	none
CC(=O)c1ccc(Nc2nc(C(N)CCc3ccccc3)cs2)cc1 (stereo not given)	none (no result: EBV LMP1 NFkB, MITF TRPM1 inh)
CCCCNC(=O)C1C(c2ccc(C(F)(F)F)cc2)=Nc2ccccc2N1C(=O)C1CCN(C(C)=O)CC1 (stereo not given)	none (no result: Peg3 prom inh, TROY NFkB inh, TWEAK Fn14 block, EBV LMP1 NFkB, MITF TRPM1 inh)
Cc1c(/N=C(\[O-])Nc2ccc(Br)cc2)sn[n+]1C	TWEAK Fn14 block 68 (no result: EBV LMP1 NFkB, MITF TRPM1 inh)
COc1cc([C@@H]2c3cc4c(cc3[C@H](O)[C@H]3COC(=O)[C@H]23)OCO4)cc(OC)c1OC	MITF TRPM1 inh 61
COc1cccc(C2c3cc4c(cc3OC(C)(N3CCCC3)C2C)OCO4)c1O (stereo not given)	none
Cc1ccc(C)c(NC(=O)c2ccccc2NS(=O)(=O)c2cc([N+](=O)[O-])ccc2C)c1	TROY NFkB inh 55, TWEAK Fn14 block 58
COc1ccc2[nH]c3c(c2c1)CCN1C(=O)N([C@@H](C)C(=O)NC2CCN(Cc4ccccc4)CC2)C(=O)[C@]31C	none (no result: MITF TRPM1 inh)
O=C(O)C1CCCCN1C(=O)c1ccc(S(=O)(=O)N2CCCCCC2)cc1 (stereo not given)	none
Cc1ccc(/C=[N+](\[O-])c2ccc(N(C)C)cc2)c2nsnc12	TWEAK Fn14 block 56.7
C=CCOc1ccc(/C=C2\SC(=S)N(NS(=O)(=O)c3ccc(C)cc3)C2=O)cc1	none
Brc1ccc(C2=Nn3c(nnc3-c3n[nH]c4c3CCC4)SC2)cc1	TWEAK Fn14 block 60
Cc1cccc(N(Cc2ccccc2)C(=O)CCl)c1	Peg3 prom inh 59.3
O=c1[nH]c2ccccc2c2cn(-c3ccccc3)nc12	none
CCc1ccc(S(=O)(=O)/N=C2/C=C(Sc3ncn[nH]3)C(=O)c3ccccc32)cc1	HIF-2a inh 89, Peg3 prom inh 102, TROY NFkB inh 60, TWEAK Fn14 block 96, MITF TRPM1 inh 70
O=C(CCl)Nc1cccc(Oc2cnccn2)c1	none
CC(=O)Oc1ccc(/C=C/c2nc3ccccc3c(=O)o2)cc1	TROY NFkB inh 50.4, TWEAK Fn14 block 79.2
COc1ccc2cc1Oc1ccc(cc1)C[C@H]1c3c(cc(OC)c4c3Oc3c(ccc5c3[C@H](C2)N(C)CC5)O4)CCN1C	Peg3 prom inh 99.7, MITF TRPM1 inh 91.3
O=C(NC1CCCCC1)C(c1ccnc2ccccc12)N1CCc2ccccc2C1 (stereo not given)	none (no result: EBV LMP1 NFkB, MITF TRPM1 inh)
Cc1ccc(C2NC(=O)NC3=C2CCc2ccccc23)cc1 (stereo not given)	TROY NFkB inh 68.9, TWEAK Fn14 block 79.4
Nc1ccccc1S(=O)(=O)NC1=NCCCCC1	TWEAK Fn14 block 104
O=[N+]([O-])c1ccc(/C=N/Nc2nc(-c3ccccc3)c3cc(Br)ccc3n2)o1	Peg3 prom inh 62.5
CN(C)C(=O)c1ccc(SC(=S)NCc2ccccc2)cc1	Peg3 prom inh 85.3 (no result: EBV LMP1 NFkB, MITF TRPM1 inh)
CNS(=O)(=O)c1cn(CC(=O)NCc2ccc(N(C)C)cc2)cc1S(=O)(=O)NC	none
O=C(C1CCCCC1)N1CCN(c2ccnc3cc(Cl)ccc23)CC1	EBV LMP1 NFkB inconclusive
O=C(N/N=C/c1ccc([N+](=O)[O-])o1)c1ccc(O)cc1	MITF TRPM1 inh 87.2
O=C(NCc1ccncc1)C(=O)Nc1nc(C23CC4CC(CC(C4)C2)C3)cs1	TROY NFkB inh 57, TWEAK Fn14 block 76
COc1ccc(CC(N)c2csc(NC(=O)c3cc(C(C)(C)C)nn3Cc3ccccc3)n2)cc1 (stereo not given)	Peg3 prom inh 99.7 (no result: EBV LMP1 NFkB, MITF TRPM1 inh)
Cc1ccc(C)c(NS(=O)(=O)c2cc3c4c(c2)CC(=O)N4CCC3)c1	none
COc1cc(/C=C/c2noc(-c3ccccc3O)n2)cc(OC)c1OC	none
CC(=O)Nc1cccc(Oc2ncnc3scc(-c4ccc(C(C)C)cc4)c23)c1	none
CC(=O)[C@@]1(O)CCC2C3CC[C@H]4C[C@@H](O)CC[C@]4(C)C3CC[C@@]21C (stereo not given in full)	none
O=C(CCN1C(=O)NC2(CCCC2)C1=O)Nc1ccc(-c2nc3ccccc3s2)cc1	Peg3 prom inh 101, TWEAK Fn14 block 60

Compound activity deposited in PubChem BioAssay by several laboratories.
